Reference: PubChem BioAssay (NCATS)
Results filed as inconclusive are left out. Entries that show only a call come without a potency. The source made the active and inactive calls. Calls come from the whole dose curve; as a rule, active = well fitted curve in the direction sought with a large enough effect; inconclusive = small, poorly fitted or top-dose-only effect, or another doubt; inactive = no such curve, though single readings can be large; an effect the other way counts as inactive or inconclusive.

Experiments:
[1] = target: Calcium and integrin-binding protein 1 (Homo sapiens) (UniProt Q99828); experiment: Validation qHTS for Identification of Calcium Integrin Binding protein 1 (CIB1) Competitor (AID 1508618)
How it was run: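 CIB1-GST (1 uM final) in 5 mM HEPES pH 7.4, 125 mM NaCl, 5 mM CaCl2, 0.01% Tween20 was preincubated 15 min at room temperature with compound (up to 114 uM), then FITC-alphaIIb peptide (100 nM) added for 15 min; fluorescence polarization read.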

[2] = Primary qHTS for small molecule stabilizers of the endoplasmic reticulum resident proteome: Secreted ER Calcium Modulated Protein (SERCaMP) assay (AID 1508630)
How it was run: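 GLuc-SERCaMP-expressing SH-SY5Y cells, pretreated 16 h with compound, are challenged with thapsigargin to empty ER calcium stores; after 4 h, coelenterazine is added directly to the medium and luminescence is imaged.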

[3] = target: Papain (Carica papaya) (UniProt P00784); experiment: Primary qHTS assay for inhibitors of the protease papain (AID 1645873);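 note: papain turnover of Z-FR-AMC read as the AMC fluorescence gain over 10 min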; note: potency is the fitted concentration of half-maximal effect
Chain of Papain (Carica papaya) (P00784 whole entry, looked up): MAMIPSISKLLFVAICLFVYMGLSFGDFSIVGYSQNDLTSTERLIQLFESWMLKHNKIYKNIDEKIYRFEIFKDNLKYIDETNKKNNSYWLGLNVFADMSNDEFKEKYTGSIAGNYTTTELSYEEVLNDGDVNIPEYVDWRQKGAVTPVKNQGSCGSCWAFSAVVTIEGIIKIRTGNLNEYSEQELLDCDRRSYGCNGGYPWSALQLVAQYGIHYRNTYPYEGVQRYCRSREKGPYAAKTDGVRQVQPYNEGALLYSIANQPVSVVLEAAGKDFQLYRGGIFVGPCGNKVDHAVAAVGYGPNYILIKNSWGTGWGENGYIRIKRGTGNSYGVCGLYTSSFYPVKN

Chain of Calcium and integrin-binding protein 1 (Homo sapiens) (Q99828 whole entry, looked up): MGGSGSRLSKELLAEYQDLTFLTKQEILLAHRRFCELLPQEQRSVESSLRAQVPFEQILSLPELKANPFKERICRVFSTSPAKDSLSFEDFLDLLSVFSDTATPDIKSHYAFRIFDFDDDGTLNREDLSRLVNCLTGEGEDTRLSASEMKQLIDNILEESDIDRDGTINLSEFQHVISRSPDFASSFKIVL

| Structure (SMILES) | Potency [1] | Potency [2] | Potency [3] |
| --- | --- | --- | --- |
| CC(C)(C)c1cc(/C=C(\C#N)C(N)=S)cc(C(C)(C)C)c1O | inactive | inactive | inactive |
| CN(CC[C@@H](Oc1ccc(C(F)(F)F)cc1)c1ccccc1)CC(=O)O | inactive | inactive | inactive |
| N=S(=O)(O)Cc1noc2ccccc12 | inactive | inactive | inactive |
| Cc1cc2c(cc1Cl)N(C(=O)Nc1ccnc3ccccc13)CC2 | inactive | inactive | inactive |
| Cn1c(=O)c2c(nc(/C=C/c3cccc(Cl)c3)n2C)n(C)c1=O | inactive | inactive | 3.55 µM (active) |
| CCC(=O)N1CCN(C(=O)c2ccccc2)CC1 | inactive | inactive | inactive |
| CCN1C(=O)C=CC1=O | inactive | inactive | inactive |
| CC(C)NCC(O)COc1ccc(CC(N)=O)cc1 (stereo unspecified) | inactive | inactive | inactive |
| COc1cc(C(O)CO)ccc1O (stereo unspecified) | inactive | inactive | inactive |
| O=C(O)C1=CCNCC1 | inactive | inactive | inactive |
| NC1(C(=O)O)CCCCC1 | inactive | inactive | inactive |
| O=c1onc2n1-c1cc(Br)ccc1OC2 | inactive | inactive | inactive |
| OCC1NCC(O)C(O)C1O (stereo unspecified) | inactive | inactive | inactive |
| c1ccc2c(c1)CCC[C@H]2Nc1nc2ccccc2[nH]1 | inactive | inactive | inactive |
| COc1cc(N)c(Cl)cc1C(=O)OCCN1CCCCC1 | inactive | inactive | inactive |
| CCCCCCCCCCC(C)(C)C(=O)Nc1c(OC)cc(OC)cc1OC | inactive | inactive | inactive |
| CC(N)(Cc1ccc(O)cc1)C(=O)O (stereo unspecified) | inactive | inactive | inactive |
| O=C(c1ccc2c(c1)OCCO2)N1CCCCC1 | inactive | inactive | inactive |
| N[C@@H](Cc1ccc(F)cc1)C(=O)O | inactive | inactive | inactive |
| O=C(O)[C@H]1NCCC[C@H]1C(=O)O | inactive | inactive | inactive |
| NCCNS(=O)(=O)c1cccc2c(Cl)cccc12 | inactive | inactive | inactive |
| O=C(OCCN1CCOCC1)C1(c2ccccc2)CCCCC1 | inactive | inactive | inactive |
